This is a sample that favours compounds with a hit; in the whole collection about 0.41% have one here.
RmlC RmlD mix – inhibitors of RmlC and RmlD coupled enzymes | RmlC/RmlD coupled enzyme inhibition, 384-well mixture HTS | inhibition, % at 5.5 µM | 110,000 compounds, 0.39% hits; in the data active = inhibition above about 30%, passing the limit was not always enough; inconclusive = no clear call, values can overlap the other calls
YopH inh – YopH (Yersinia) phosphatase inhibition; fluorescence Ex485/Em525; inhibition, % (concentration not given with the values); 140,000 compounds, 0.16% hits; AID 898; in the data active = inhibition above about 50%
RmlCD artifact – shows fluorescent artifact in RmlC/RmlD assay, dose-response counter-screen; shares compounds with RmlC RmlD mix; RmlC/RmlD assay fluorescence artifact counter-screen; calls only; 360 compounds, 96% hits; call rule not given here;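 also: compound alone with no enzyme and no substrates present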
Of the large screens only hits and unclear results are named; the others gave an inactive call (follow-up assays come after a bar, where shown).

CCCCNC(=O)c1cc2c(=O)n3cccc(C)c3nc2n(CCN2CCOCC2)c1=N	none (no result: RmlC RmlD mix)
N=c1c(C(=O)NC2CCCC2)cc2c(=O)n3ccccc3nc2n1C1CCCC1	RmlC RmlD mix 84.7 | RmlCD artifact active
COC(=O)c1ccccc1NC(=O)c1cc([N+](=O)[O-])nn1Cc1ccccc1	none (no result: RmlC RmlD mix)
COC(=O)/C(=C/Nc1cccc2ccccc12)[N+](=O)[O-]	RmlC RmlD mix 158.0 | RmlCD artifact active
O=C1c2cccc3c2[C@H](CCC3)CN1[C@@H]1CN2CCC1CC2	none (no result: YopH inh)
Cc1cccn2c(=O)c3cc(C(=O)NCc4ccco4)c(=N)n(C(C)C)c3nc12	none
CC(C)(C)CC(=O)NCCCCCCNC(=O)CC(C)(C)C	none (no result: RmlC RmlD mix)
Cn1c(=O)c(/C=C/c2ccccc2)nc2ccccc21	none (no result: RmlC RmlD mix)
O=C(CN1C(=O)S/C(=C\c2ccc(Cl)cc2)C1=O)NNC(=O)c1ccccc1O	none (no result: RmlC RmlD mix)
Cc1ccc(CN2CC(C(=O)Nc3ccc4c(C)cc(=O)oc4c3)CC2=O)cc1 (centres undefined)	none | RmlCD artifact active
CCOC(=O)c1c(C)n(C)c2ccc(OC(=O)c3ccco3)cc12	none
CC(CC(=O)NCC1CCCO1)c1ccccc1 (centres undefined)	none (no result: RmlC RmlD mix)
CCCn1c(=N)c(C(=O)NC2CCCC2)cc2c(=O)n3cccc(C)c3nc21	RmlC RmlD mix 42.5 | RmlCD artifact active
COCCCn1c(=NC(=O)c2ccncc2)c(C#N)cc2c(=O)n3cccc(C)c3nc21	RmlC RmlD mix 103.9 | RmlCD artifact active
COC(=O)c1cc2c(=O)n3ccccc3nc2n(C(C)C)c1=N	none (no result: RmlC RmlD mix)
Cc1ccc(CN2CC(C(=O)Nc3cccc(S(=O)(=O)N4CCCCC4)c3)CC2=O)cc1 (centres undefined)	none (no result: RmlC RmlD mix)
Cc1cc(=O)n2c(ccc3ccccc32)c1C#N	none
CCOC(=O)/C(=C\c1cn(C)c2ccccc12)[N+](=O)[O-]	none (no result: RmlC RmlD mix)
O=C1C=C(c2ccc(F)nc2)CCC1	none (no result: YopH inh)
CCCOc1ccc(OCCN2CCCC(C)C2)cc1 (centres undefined)	none (no result: RmlC RmlD mix)
CCn1c2ccccc2c2nnc(SCc3ccccc3)nc21	none
COc1cccc2c(=O)cc(C)n(CC(=O)Nc3cccc(C)c3)c12	none (no result: RmlC RmlD mix)
Cc1cccn2c(=O)c3cc(C(=O)NC4CCCC4)c(=N)n(C4CCCC4)c3nc12	RmlC RmlD mix 79.0 | RmlCD artifact active
CC(SCC(=O)NC12CC3CC(CC(C3)C1)C2)C(=O)O (centres undefined)	none (no result: RmlC RmlD mix)
COCCCn1c(=N)c(C(=O)NCc2ccc3c(c2)OCO3)cc2c(=O)n3ccccc3nc21	none
N#CC(c1ccccc1)N(CCCCl)C(=O)c1ccc(Br)cc1 (centres undefined)	none (no result: RmlC RmlD mix)
Fc1ccccc1-c1nc2c(s1)CCc1onc(-c3ccc(Br)cc3)c1-2	none (no result: YopH inh)
O=C(CSCC(=O)N1CCCCC1)Nc1nc(-c2ccccc2)c(-c2ccccc2)s1	none
Nc1c(S(=O)(=O)c2cccs2)c2nc3ccccc3nc2n1Cc1cccs1	none
COC(=O)Cc1c(C)c2ccc(OC(=O)c3ccccc3)cc2oc1=O	RmlC RmlD mix 63.9 | RmlCD artifact active
O=C(Nc1ccccc1)C1=C[C@@H](c2ccc(C(F)(F)F)cc2)C[C@@H](OCCCCO)O1	none (no result: YopH inh)
Cc1ccc(CSCCNS(=O)(=O)c2ccc(C)cc2)cc1	none (no result: RmlC RmlD mix)
C#CCOCCOCCOCCNc1nc(N2CCOCC2)nc(N2CCN(C(=O)[C@H](CCC(=O)O)n3cc(C(N)[C@H](C)CC)nn3)CC2)n1 (some centres undefined)	none (no result: YopH inh)
O=C(c1ccc(Cl)cc1)N1CCC(=O)N(C(CO)Cc2ccccc2)CC1 (centres undefined)	none (no result: YopH inh)
Cc1cccn2c(=O)c3cc(C(=O)NCc4cccnc4)c(=N)n(C(C)C)c3nc12	RmlC RmlD mix 33.1 | RmlCD artifact active
O=C(NC1CC1)C1=C[C@@H](c2ccc(Br)cc2)C[C@@H](OCc2ccc(CO)cc2)O1	none (no result: YopH inh)
CC[C@@H](C)C(NC(=O)OC(C)(C)C)c1cn([C@@H](Cc2cc3ccccc3[nH]2)C(=O)N2CCN(C(=O)OC(C)(C)C)CC2)nn1 (some centres undefined)	none (no result: YopH inh)
COc1ccc([N+](=O)[O-])cc1NC(=O)c1ccc(C)o1	none (no result: RmlC RmlD mix)
COc1ccccc1Oc1c(C)oc2cc(OC(=O)c3ccco3)ccc2c1=O	RmlC RmlD mix 105.0 | RmlCD artifact active
COc1ccc(/C=C/C(=O)Nc2cccc(N3CCOCC3)c2)cc1OC	none (no result: RmlC RmlD mix)
CCCCNC(=O)c1cc2c(=O)n3cccc(C)c3nc2n(Cc2ccncc2)c1=N	RmlC RmlD mix 89.0 | RmlCD artifact active
O=C1CCCN1c1ccc(S(=O)(=O)Oc2cccc(Cl)c2)cc1[N+](=O)[O-]	none
Cc1cc(C)c(-n2nnnc2SC(C)C)c(C)c1	none (no result: RmlC RmlD mix)
Nc1c(S(=O)(=O)c2cccs2)c2nc3ccccc3nc2n1CC1CCCO1 (centres undefined)	RmlC RmlD mix 52.8 | RmlCD artifact active
CCCCCCCCNC(=O)c1cccnc1SCC(=O)Nc1ccccc1OC	none (no result: RmlC RmlD mix)
CCn1c(=N)c(C(N)=O)cc2c(=O)n3cccc(C)c3nc21	none (no result: RmlC RmlD mix)
C[C@@H]1CC[C@@]2(O[C@@H](CCO)C[C@@H](O)[C@@H]2O)O1	none (no result: YopH inh)
COc1ccccc1-c1c(C)oc2cc(OC(=O)c3ccco3)ccc2c1=O	RmlC RmlD mix 32.0
O=C(C[n+]1cnn(CC(=O)c2ccc(Cl)cc2Cl)c1)c1ccc([N+](=O)[O-])cc1	none (no result: RmlC RmlD mix)
COc1ccc(-c2c[n+]3c4n2CCCCC4=C(c2ccccc2)C3)cc1	RmlC RmlD mix 91.4 | RmlCD artifact active
CCOCCCn1c(=N)c(C(=O)NCc2ccc3c(c2)OCO3)cc2c(=O)n3cccc(C)c3nc21	none
CC1(C)CCCN(C(=O)c2coc(=O)c(Br)c2)C1	RmlC RmlD mix 54.0 | RmlCD artifact active
CCOc1ccccc1Oc1c(C)oc2cc(OC(=O)c3ccco3)ccc2c1=O	none
Cc1cc(=O)n2ccccc2c1C#N	RmlC RmlD mix 104.1 | RmlCD artifact active
O=C(CNC(=O)c1ccc2ccccc2c1)OCC(=O)N1CCN(S(=O)(=O)c2ccc3ccccc3c2)CC1	none (no result: RmlC RmlD mix)
COC(=O)C1=C(C(=O)OC)[C@@H]2N(C)c3ccc(OC)cc3[C@@]23C[C@@H](C(=O)OC)N(C(=O)NC2CCCCC2)C3=N1	none (no result: YopH inh)
CC(=O)c1ccc(/C=C/c2nc3ccccc3n2C)o1	none (no result: RmlC RmlD mix, YopH inh) | RmlCD artifact active
CC1(c2nnc(-c3ccccc3)o2)CC(c2ccc([N+](=O)[O-])cc2)=NO1 (centres undefined)	none (no result: YopH inh)
COc1ccc(-c2c[n+]3c(n2-c2ccccc2)CCCCC3)cc1	none (no result: RmlC RmlD mix)
Cc1c(Cc2ccccc2)c(=O)oc2cc(OC(=O)c3ccccc3)ccc12	none
CCn1c2ccccc2c2nnc(SCCCn3c(=O)[nH]c4ccccc43)nc21	RmlC RmlD mix 82.0 | RmlCD artifact inactive
COCCCn1c(=N)c(C(=O)NC2CCCCC2)cc2c(=O)n3ccccc3nc21	RmlC RmlD mix 49.4 | RmlCD artifact active
Cc1oc2cc(OCC(=O)O)ccc2c(=O)c1Oc1ccccc1	none
Cc1cc(-c2nc3ncccc3o2)ccc1N	RmlC RmlD mix 68.8 | RmlCD artifact active
COc1ccc(C(=O)C(C)Oc2cccc(NC(=O)c3cccc([N+](=O)[O-])c3)c2)cc1 (centres undefined)	none (no result: RmlC RmlD mix)
Nc1cc(-c2nc3ncccc3o2)ccc1Cl	none
O=C(c1coc(=O)c(Br)c1)N1CCCc2ccccc21	none
Cc1cccn2c(=O)c3cc(C#N)c(=NC(=O)c4ccncc4)n(CCCOC(C)C)c3nc12	RmlC RmlD mix inconclusive
CCOC(=O)c1cc2ccc(OC(=O)c3ccco3)cc2oc1=O	RmlC RmlD mix active | RmlCD artifact active

Assay outcomes deposited in PubChem BioAssay by several laboratories.
